Experimental data from PubChem BioAssay (NCATS).
Records with an inconclusive call do not appear. Calls of active or inactive are those of the source. The call rests on the fitted dose curve; in most records, active means well fitted cell-killing curve with a large enough effect; inconclusive means small, poorly fitted or top-dose-only effect, or effect the other way; inactive means flat fitted curve, though single readings scatter.

Legend:
Experiment in all cases: Primary qHTS to identify gynecologic anti-cancer compounds using libraries of approved drugs and bioactive compounds (AID 1345084); further: nearly all actives have a fitted effect of over 55% in size
Hek293T = conditions: Gynecologic cancer cell panel viability, ATPlite luminescence, 48 h, control line for the selectivity index; series mostly up to 57.5 µM
Method in brief: (§1)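 Luminescence from the ATPlite ATP-monitoring reagent indicates viable cell number; lower signal means cytotoxicity. Cells received compound 16 h after seeding and were exposed for 48 h across five concentrations.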

JEG-3 = conditions: Gynecologic cancer cell panel viability, ATPlite luminescence, 48 h; series mostly up to 57.5 µM
Method in brief: as §1

OV90 = conditions: Gynecologic cancer cell panel viability, ATPlite luminescence, 48 h; series mostly up to 57.5 µM
Method in brief: as §1

PA-1 = conditions: Gynecologic cancer cell panel viability, ATPlite luminescence, 48 h; series mostly up to 57.5 µM
Method in brief: as §1

SKOV3 = conditions: Gynecologic cancer cell panel viability, ATPlite luminescence, 48 h; series mostly up to 57.5 µM
Method in brief: as §1

Tov-21-G = conditions: Gynecologic cancer cell panel viability, ATPlite luminescence, 48 h; series mostly up to 57.5 µM
Method in brief: as §1

Tov112D = conditions: Gynecologic cancer cell panel viability, ATPlite luminescence, 48 h; series mostly up to 57.5 µM
Method in brief: as §1
On the % scale 0 is the no-effect control and ±100 the full control effect.

CN1[C@H]2C[C@H](OC(=O)[C@H](CO)c3ccccc3)C[C@@H]1[C@@H](O)C2
inactive: Potency (Hek293T) | Potency (JEG-3) | Potency (OV90) | Potency (PA-1) | Potency (SKOV3) | Potency (Tov-21-G) | Potency (Tov112D)

OC1(c2ccc(Cl)cc2)c2ccccc2C2=NCCN21 (centres undefined)
inactive: Potency (Hek293T) | Potency (JEG-3) | Potency (OV90) | Potency (PA-1) | Potency (SKOV3) | Potency (Tov-21-G) | Potency (Tov112D)

CC1=C2C[C@H]3[C@@H](CC=C4C[C@@H](O)CC[C@@]43C)[C@@H]2CC[C@]12O[C@@H]1C[C@H](C)CN[C@H]1[C@H]2C
inactive: Potency (Hek293T) | Potency (JEG-3) | Potency (OV90) | Potency (PA-1) | Potency (SKOV3) | Potency (Tov-21-G) | Potency (Tov112D)

COC(=O)N1CCN(C(=O)Cc2ccc(Cl)c(Cl)c2)[C@@H](CN2CCCC2)C1
inactive: Potency (Hek293T) | Potency (JEG-3) | Potency (OV90) | Potency (PA-1) | Potency (SKOV3) | Potency (Tov-21-G) | Potency (Tov112D)

C[C@@H]1C(=O)O[C@H]2[C@H](O)[C@@]34[C@@H]5OC(=O)[C@@]3(O[C@@H]3OC(=O)[C@@H](O)[C@@]34[C@H](C(C)(C)C)[C@H]5O)[C@@]12O
inactive: Potency (Hek293T) | Potency (JEG-3) | Potency (OV90) | Potency (PA-1) | Potency (SKOV3) | Potency (Tov-21-G) | Potency (Tov112D)

CC(C)(C)c1cc(C(C)(C)C)c2c(c1)C(O)(C(F)(F)F)C(=O)O2 (centres undefined)
inactive: Potency (Hek293T) | Potency (JEG-3) | Potency (OV90) | Potency (PA-1) | Potency (SKOV3) | Potency (Tov-21-G) | Potency (Tov112D)

Oc1ccc2c3c1O[C@H]1[C@H](N(CCCl)CCCl)CC[C@@]4(O)[C@@H](C2)N(CC2CC2)CC[C@]314
inactive: activity change, negative = cytotoxicity (Hek293T) 0.845% [at 11.6 µM] | activity change, negative = cytotoxicity (JEG-3) -5.35% [at 11.6 µM] | activity change, negative = cytotoxicity (OV90) 0.162% [at 11.6 µM] | activity change, negative = cytotoxicity (PA-1) 6.51% [at 11.6 µM] | activity change, negative = cytotoxicity (SKOV3) 9.08% [at 11.6 µM] | activity change, negative = cytotoxicity (Tov-21-G) 6.96% [at 11.6 µM] | activity change, negative = cytotoxicity (Tov112D) 3.75% [at 11.6 µM]
